Only some compounds are listed: those with a hit (about 8.3% of all), similar ones and a draw of the others.
SW480 rereplic: DNA re-replication induction in SW480 cells; SW480 DNA re-replication, Hoechst DNA content imaging, 48 h; Potency, µM (highest dose often 46.1 µM), for inactives: at the highest dose re-replication activation, actives largely listed as activators; 340,000 tested, 1.8% active; also: potency is read from the fitted curve at half-maximal effect; % of control where 0% means no effect; nearly all actives have a fitted effect of over 55% in size
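Compounds, transferred as 23 nL by pin tool, were incubated with cells for 48 hr; DNA content per nucleus was then quantified by Hoechst staining and fluorescence plate imaging.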
VP16 counter: inhibits Gal4-VP16 luciferase reporter, ROR gamma counter-screen; Drosophila S2 Gal4-VP16 UAS-luciferase, luminescence, 20 h; Potency, µM (highest dose often 53.6 µM), without a hit: top-dose activity, negative = inhibition, actives largely listed as inhibitors; 310,000 tested, 3.5% active; AID 2546;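 also: Gal4-VP16 expression switched on by copper sulfate through the metallothionein promoter; potency is read from the fitted curve at half-maximal effect; % is scaled to controls: 0 for no effect and ±100 for the full control effect; nearly all actives have a fitted effect of over 50% in size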
Giardia killer: kills Giardia lamblia; 340,000 tested, 0.15% active; activity change, % at 7.66 µM, hits read low; Giardia lamblia trophozoite viability; in the data active = activity change below about -80%; inconclusive = between about -30% and that limit;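 also: parasites exposed to compound for two days anaerobically before the ATP read; % is scaled to controls: 0 for no effect and ±100 for the full control effect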
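ATP-content bioluminescence gauges trophozoite survival. Cells (100/well) receive compound and incubate anaerobically for 48 hrs at 37 deg C; detection reagent follows for 15-30 min at room temperature.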
MCF10A rereplic: inducers of DNA re-replication in MCF 10A breast cells | MCF 10A DNA re-replication, Hoechst nuclear intensity, 48 h | Potency, µM (top dose mostly 46.1 µM), inactives show at the highest dose activity, positive = re-replication, actives largely listed as activators | 350,000 tested, 2.9% active; also: potency is read from the fitted curve at half-maximal effect; % of control where 0% means no effect; nearly all actives have a fitted effect of over 50% in size
RORgamma inh: inhibitors of mouse ROR gamma transcriptional activity; AID 2551; 310,000 tested, 5.4% active; Drosophila S2 Gal4-RORgamma UAS-luciferase reporter, 20 h; Potency, µM (top dose mostly 53.6 µM), inactives show at the top dose activity change, negative = inhibition, most hits filed as inhibitors; also: potency is read from the fitted curve at half-maximal effect; % is scaled to controls: 0 for no effect and ±100 for the full control effect; nearly all actives have a fitted effect of over 60% in size
Target sequence (P51450 whole entry, looked up, the tested form may be a part): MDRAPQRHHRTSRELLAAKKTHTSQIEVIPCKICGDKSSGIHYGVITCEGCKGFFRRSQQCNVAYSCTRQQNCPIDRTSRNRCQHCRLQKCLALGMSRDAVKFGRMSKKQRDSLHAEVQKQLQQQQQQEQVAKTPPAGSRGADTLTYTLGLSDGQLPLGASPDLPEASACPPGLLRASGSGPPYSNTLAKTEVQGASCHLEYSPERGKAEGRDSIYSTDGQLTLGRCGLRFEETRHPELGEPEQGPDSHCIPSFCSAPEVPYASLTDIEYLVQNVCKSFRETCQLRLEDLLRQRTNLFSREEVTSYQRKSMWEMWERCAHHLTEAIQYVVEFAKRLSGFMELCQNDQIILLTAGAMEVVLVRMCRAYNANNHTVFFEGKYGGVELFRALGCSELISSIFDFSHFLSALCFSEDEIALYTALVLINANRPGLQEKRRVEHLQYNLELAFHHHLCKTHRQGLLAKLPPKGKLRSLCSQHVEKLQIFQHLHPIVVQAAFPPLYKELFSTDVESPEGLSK
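Stable Schneider cell line, Gal4 DNA-binding domain fused to ROR gamma, UAS-luciferase. Cmpd 1 hr RT → CuSO4 700 uM final → 20 hr RT → luciferase reagent 10 min → luminescence.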
BCR signal inh: inhibitors of chronic active B-cell receptor signaling; Potency, µM (series often up to 46.1 µM), without a hit: at the top dose activity change, negative = inhibition, most hits filed as inhibitors; 340,000 tested, 0.05% active; ABC-DLBCL IkBa-CBG/CBR reporter, luminescence ratio, 4 h; active = well fitted inhibition curve with a large enough effect in the signal ratio, with a control signal flat, not every such curve was filed as active; inconclusive = small, poorly fitted or top-dose-only effect, or effect the other way, or a change in a side signal; the % refers to the signal ratio;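 also: potency is read from the fitted curve at half-maximal effect; plate controls were basal doxycycline-induced cells for no effect and cells given 10 µM MG132 for full effect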
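Concentration-response series (up to 46 uM) were applied to TMD8 dual-reporter cells for 4 h at 37C with doxycycline. Green/red ratio, after filter-overlap correction, defined %Activity; red signal alone was normalised to basal cells and zero luminescence.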
* hit, by the source's call; ? = inconclusive; · = not tested or not shown; [ ] = another dose, or the depositor's remark. Unless noted, calls follow the shape of the dose curve; as a rule, active = well fitted curve in the direction sought with a large enough effect; inconclusive = small, poorly fitted or top-dose-only effect, or another doubt; inactive = no such curve, though single readings can be large; an effect the other way counts as inactive or inconclusive.

SMILES | SW480 rereplic | VP16 counter | Giardia killer | MCF10A rereplic | RORgamma inh | BCR signal inh
Cc1ccc(Nc2nnc(SCC(=O)c3c(N)n(C4CC4)c(=O)[nH]c3=O)s2)cc1C | -42% | · | ? | ? | · | -1%
CC(C)(C)c1ccc(-c2noc(CCC(=O)Nc3cccnc3)n2)cc1 | 7% | ? | 3 | 1% | 0.063µM* | ?
COc1ccc(CCn2c(C3CCCCC3)nc3c(c(=O)c4ccccc4n3C)c2=O)cc1 | -22% | -13% | -14 | 3.7µM* | 4% | -3%
O=C(/C=C/c1ccc2c(c1)S(=O)(=O)N(Cc1ccccc1)[C@H]2CC(=O)N1CCOCC1)N1CCOCC1 | 1% | · | 11 | -11% | · | ?
O=C(O)c1cc(N=Nc2ccc([N+](=O)[O-])cc2)ccc1O | · | -11% | · | · | -1% | ·
COc1ccc2ccccc2c1CNC(=O)CC1C(=O)NCCN1CC(C)(C)C (stereo not drawn) | -27% | 1% | -3 | -1% | 16% | 1%
CC1CCN(c2ccc([N+](=O)[O-])cc2C(=O)NCC2CCCO2)CC1 (stereo not drawn) | 4% | 1% | 8 | 3% | -14% | -2%
CCSc1nc(O)cc(=O)n1CC | -6% | 3% | 3 | 0% | 20% | 1%
CCOc1ccc(S(=O)(=O)N2CCCCC2)cc1NC(=O)CCNC(=O)c1ccco1 | -6% | · | 7 | 4% | · | -2%
COc1cc(CNC(C)c2ccccc2)cc(Br)c1OCc1ccccc1 (stereo not drawn) | 23µM* | ? | -17 | ? | ? | ?
O=C(/C=C\c1cccs1)c1c(O)ccc2ccc(=O)oc12 | 5% | -18% | -29 | 21µM* | -22% | ?
O=C(Nc1ccc([N+](=O)[O-])cc1)c1cc2ccccc2nc1Cl | ? | 0% | 5 | -9% | -1% | ?
COc1cccc(C(=O)Nc2nc(-c3ccccc3)c(-c3ccccc3)o2)c1 | ? | 3.2µM* | -2 | 14% | 2.5µM* | ?
S=c1[nH]nc(-c2cc(-c3ccsc3)n[nH]2)n1-c1cccc2ccccc12 | -9% | -1% | -26 | 1% | ? | -16%
CCOc1ccc(NC(=O)Nc2cc(OCC(F)(F)F)cc(OCC(F)(F)F)c2)cc1 | ? | -26% | 11 | ? | ? | ?
CC(=O)c1cccc(NC(=O)c2ccc3c(c2)CCCC3)c1 | -6% | 2.8µM* | -25 | -38% | 1.4µM* | ?
CCN(Cc1nc2ccccc2c(=O)[nH]1)Cc1nc2cc(OC)c(OC)cc2c(=O)[nH]1 | 7% | 2.2µM* | -10 | 0% | 1.3µM* | 1%
c1ccc2sc(N3CCOCC3)nc2c1 | 13% | ? | 24 | 13% | 4% | -11%
S=C(Nc1ccc(Cl)cc1)N1CCCCC1 | 10% | ? | -18 | 6% | 10µM* | ?
O=C(O)CCC(=O)N1CCC[C@H]1C(=O)O | -4% | -7% | 9 | -6% | 10% | 0%
O=C(O)CSc1nnc(NC(=O)c2ccc3c(c2)OCO3)s1 | 5% | 13µM* | ? | 6% | 13µM* | ?
Cc1ccc(O)c(C2=NNC(O)(C(F)(F)F)C2)c1 (stereo not drawn) | 1%[9.22 µM] | -23% | -29 | 4% | 0% | 20%
Cc1nc([N+](=O)[O-])c(Sc2nc3ccccc3[nH]2)n1Cc1ccccc1 | ? | ? | 10 | ? | 10µM* | ?
O=c1[nH]cnc2cc(-c3ccc(Br)cc3)sc12 | -2% | -3% | -11 | -2% | -1% | -9%
Cc1ccccc1OCC(=O)NCC(=O)OCc1ccc2ccccc2c1 | · | · | 9 | · | · | ·
SMILES | SW480 rereplic | VP16 counter | Giardia killer | MCF10A rereplic | RORgamma inh | BCR signal inh
O=C(CCl)N(Cc1ccccc1)c1ccccc1 | 5.8µM* | ? | 3 | 16µM* | 11µM* | ?
COc1ccc([C@H]2CC(=O)C=C(c3cc(C)ccc3F)C2)cc1 | -8% | · | -6 | ? | · | -12%
C/C(CCc1ccccc1)=N\NC(=O)C(=O)Nc1cccc(Cl)c1 | 7% | -8% | -8 | 0.26µM* | -13% | -21%
COc1ccc(-c2csc(NC(C)c3nc4cc(Cl)c(N5CCCCC5)cc4n3CCOCCO)n2)cc1 (stereo not drawn) | 14% | · | 0 | 19% | · | ·
O=C(O)CCSc1ncnc2sc(-c3ccccc3)cc12 | -1% | 5µM* | 9 | 17% | 1.8µM* | ?
COc1ccc(-c2ccoc2)cc1[C@H]1[C@H]2C=CC[C@@H](C)[C@@H]2C(=O)N1Cc1ccccc1 | 7% | -8% | 20 | 18µM* | 44% | ?
Cc1ccc(C)c(NC(=O)CCC(=O)N/N=C/c2ccc[nH]2)c1 | -13% | -12% | -20 | 18% | 17% | 0%
CC(C)Cc1cc(C(=O)N2CCC(N3CCC(C(=O)NC4CC4)CC3)CC2)n[nH]1 | -3% | -10% | 24 | -1% | 3% | ?
COc1ccccc1NC(c1cccnc1)c1ccc2cccnc2c1O (stereo not drawn) | ? | ? | -20 | ? | 11µM* | ?
O=C(N/N=C/c1ccc[nH]1)c1cc(-c2cccs2)nc2ccccc12 | 10% | 6.3µM* | -4 | 11% | 2.8µM* | ?
CCOC(=O)C1CCN(C(=S)NC(=O)c2cccs2)CC1 | -8% | 4.5µM* | 4 | 0% | 5.6µM* | 9%
O=C(CSc1ccccn1)Nc1nc2ccccc2s1 | -7% | 17% | -2 | 4% | 15% | ?
CCOc1cc(C(=O)NN=C2CCCC2)cc(OCC)c1OCC | ? | -8% | 2 | 16µM* | -40% | ?
CCN(CC)c1ccc(-c2nn3c(-c4cccnc4)nnc3s2)cc1 | 21µM* | ? | -3 | 5.2µM* | 12% | -9%
COc1cccc(/C=N/Nc2cc(N3CCOCC3)ncn2)c1O | ? | 11µM* | 5 | ? | 11µM* | ?
O=C(Nc1ccccc1)N1CCN(Cc2ccc(Cl)cc2)CC1 | ? | -19% | 9 | -7% | 46% | -11%
O=C(Cc1cccs1)Nc1ccc(F)c(S(=O)(=O)N2CCOCC2)c1 | -9% | · | 4 | 16% | · | -5%
COc1cc2c(cc1OC)CN(C(=O)CN1CCN(S(=O)(=O)c3ccccc3)CC1)CC2 | -2% | 0% | 9 | -1% | -4% | -1%
CC(C)(C)NC(=S)NNC(=O)c1ccccc1Cl | -3% | 1.4µM* | 1 | 0% | 0.45µM* | ?
Cn1nc(C(=O)NNC(=O)CCc2ccccc2Cl)c2ccccc2c1=O | -4% | · | -8 | 0% | · | -5%

From PubChem BioAssay
